Screening data: PubChem, National Center for Advancing Translational Sciences (NCATS)
Only some compounds are listed: those with a hit (about 21% of all), similar ones and a draw of the others.
Cycloheximide cs – counter-screen hit for Shiga toxin inhibitors, cycloheximide; max response, %; AID 2314; 12% of 300,000 active; cell reporter, cycloheximide protein synthesis inhibition counterscreen; in the data active = max response mostly above about 13%, no sharp cut-off; inactive = mostly below about 14%; note: read at 38.3 µM for the half of the compounds with a filed dose; 0% is about no effect
AMA1-RON2 inh – inhibitors of Plasmodium falciparum AMA1-RON2 interaction | AlphaScreen AMA1-biotinylated RON2 peptide binding | Potency, µM (titrated, usually from 58.2 µM), inactives show at the top dose activity change, negative = inhibition, most hits filed as inhibitors | 0.2% of 360,000 active;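 note: potency is the fitted concentration of half-maximal effect; 0% = vehicle wells and -100% = peptide control; nearly all actives have a fitted effect of over 45% in size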
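AMA1 (3D7) with his tag at 25 nM final met compounds first, then biotinylated RON2 peptide at 25 nM; detection used donor plus acceptor beads, 10 µg/mL apiece, read by AlphaScreen after 30 min at room temperature.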
Shiga toxin inh – Shiga toxin inhibition | 9.2% of 290,000 active | inhibition, % at 38.7 µM | AID 2315 | Vero cells, Shiga toxin protein synthesis inhibition reporter; in the data active = inhibition mostly above about 28%, no sharp cut-off; inactive = mostly below about 43%; note: 0% is about no effect
Pf growth 48h – inhibits P. falciparum growth in the first generation, 48 h; P. falciparum luciferase growth in erythrocytes, 48 h; Potency, µM (titrated, usually from 28.7 µM), without a hit: at the highest dose activity change, negative = inhibition, hits mostly inhibitors; 5.9% of 310,000 active; note: potency is the fitted concentration of half-maximal effect; % is set by controls: 0 for no effect and ±100 for the full control effect
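Parasite viability was followed by luminescence of a genomically integrated firefly luciferase. Cultures held 0.1% parasitemia at 2% hematocrit (final), incubated under 5% CO2 at 37 C.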
Pf growth 96h – P. falciparum growth inhibition at 96 hour, primary screen for plastid delayed-death inhibitors; P. falciparum luciferase reporter growth, 96 h; Potency, µM (doses to about 28.7 µM), without a hit: top-dose activity change, negative = inhibition, hits mostly inhibitors; 6.9% of 320,000 active; AID 504834; note: potency is the fitted concentration of half-maximal effect; % is set by controls: 0 for no effect and ±100 for the full control effect
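P. falciparum expressing integrated firefly luciferase, in erythrocytes at 2% hematocrit, 0.05% parasitemia, incubated with compounds 96 h at 37 C, 5% CO2. Growth inhibition read as loss of luminescence; two-generation exposure targets delayed-death apicoplast inhibitors.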
HCV inhibitor – inhibitors of hepatitis C virus infection; 3.4% of 340,000 active; Huh7.5.1 HCVcc-Cre infection, luciferase reporter, 44 h; Potency, µM (series often up to 41.8 µM), without a hit: top-dose activity change, negative = inhibition, actives largely listed as inhibitors; AID 651820; note: potency is the fitted concentration of half-maximal effect; % is set by controls: 0 for no effect and ±100 for the full control effect
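Cells seeded at 1,000/well and cultured 4 h, then compounds added followed by HCVcc-Cre virus (~0.5 moi). After 44 h further culture, luciferase substrate was added, plates held 15 min at room temperature, and luminescence read for 15 sec.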
* hit, by the source's call; ? = inconclusive; nt = no result shown; ! = repeats disagree; [ ] = another dose, or the depositor's remark. Unless noted, calls come from the whole dose curve; as a rule, active = well fitted curve in the direction sought with a large enough effect; inconclusive = small, poorly fitted or top-dose-only effect, or another doubt; inactive = no such curve, though single readings can be large; an effect the other way counts as inactive or inconclusive.

SMILES	Cycloheximide cs	AMA1-RON2 inh	Shiga toxin inh	Pf growth 48h	Pf growth 96h	HCV inhibitor
c1ccn2c(c1)nc1c2nc2ccccn21	6.8	-3.4%	27.7	73.3%	?	7.2%
COc1cccc(NC(=O)Nc2nc(SC)ns2)c1	53.8*	0.0%	99.7*	78.2%	91.1%	-8.9%
O=[N+]([O-])c1ccc(N=Nc2ncc[nH]2)cc1	16.3*	14.1%	44.7	?	31.8%	?
COc1ccc(Nc2nc(C)nc3c2nnn3Cc2ccccc2)cc1OC	0.4	6.2%	7.9	?	12.3%	?
O=C(NNC1CC(=O)N(c2ccc(Br)cc2)C1=O)c1ccco1 (stereo unspecified)	1.7	28.9%	23.3	-4.2%	2.4%	5.9%
OCCCNc1ncnc2c1ncn2[C@H]1CN(Cc2ccc(Cl)cc2)C[C@@H](CO)O1	nt	2.7%	nt	nt	nt	nt
Cc1ccc(NC(=O)C2CCN(C(=O)N3CCOc4ccccc43)CC2)cc1	2.0	2.7%	1.8	?	13.1µM*	-11.7%
CC1CN(c2c(F)c(N)c3c(=O)c(C(=O)O)cn(C4CC4)c3c2F)CC(C)N1 (stereo unspecified)	-4.5	nt	-2.2	7.57µM*	4.78µM*	nt
CN(CCc1ccccc1)C(=O)c1cccc(NC(=O)Cc2cccc([N+](=O)[O-])c2)c1	nt	-25.4%	nt	nt	nt	?
COC(=O)c1ccc(OCC(=O)c2cccc(OC)c2)cc1	42.8*	20.8%	64.5*	149.3%	1.7%	-11.5%
O=C(O)CCc1ccc(S(=O)(=O)Nc2ccccc2C(=O)NCCc2ccccc2)cc1	30.0*	-6.1%	79.6*	135.3%	168.9%	8.5%
Cc1ccsc1C(=O)Nc1nccs1	16.3*	48.6%	60.3*	58.1%	35.1%	12.0%
Cc1ccc(NC(=O)c2ccc(S(=O)(=O)N(C)c3ccccc3)cc2)cc1S(=O)(=O)N1CCOCC1	nt	3.4%	nt	nt	nt	?
COc1ccc(-c2cc(C(=O)N(C)CC(=O)Nc3ccccc3Br)c3ccccc3n2)cc1OC	nt	9.6%	nt	8.28µM*	9.28µM*	20µM*
COc1ccc(Cn2nnnc2CN2CCc3ccccc3C2)cc1	-6.9	-8.9%	-14.7	nt	13.1µM*	?
Cc1nn(-c2ccccc2)c2ncc(C(=O)c3cc(Cl)ccc3O)cc12	-2.5	-15.2%[11.6 µM]	2.3	1.85µM*	2.62µM*	?
O=C(NCc1ccccc1CN1CCCC1)c1ccc(S(=O)(=O)Nc2ccccc2)cc1	nt	0.5%	nt	nt	nt	nt
Cc1ccc2nc(-c3ccncc3)cc(C(=O)N3CCOCC3)c2c1	-2.2	4.7%	-5.0	-16.7%	10.4µM*	0.6%
Nc1nc(SCC(=O)NCC2CCCO2)[nH]c(=O)c1NC(=O)c1ccc(F)c(F)c1 (stereo unspecified)	0.4	-4.8%	-1.2	1.1%	16.5µM*	7.0%
COc1ccc(C2CC(c3ccccc3OC(C)=O)=NN2C(=O)/C=C/c2ccccc2)cc1OC (stereo unspecified)	2.5	-14.6%	-4.9	2.62µM*	?	-26.4%
CCOC(=O)CNc1ncc(C(F)(F)F)cc1Cl	5.0	20.7%	5.6	7.6%	48.2%	10.7%
Cc1nc2ccccn2c1-c1csc(NCc2ccco2)n1	15.1*	-17.1%	16.9	-14.2%	nt	?
O=C(Nc1ccc2c(c1)OCCO2)c1[nH]c(C(F)(F)F)nc1-c1ccccc1	nt	-9.3%	nt	nt	nt	nt
O=C(NCCN1CCCC1)C(c1ccccc1)c1ccccc1	5.0	5.4%	nt	0.0%	-9.5%	4.5%
C/C(=N\NC(=S)Nc1ccc(F)cc1)c1ccc2c(c1)OCCO2	28.0*	24.2%	65.6*	?	?	?
SMILES	Cycloheximide cs	AMA1-RON2 inh	Shiga toxin inh	Pf growth 48h	Pf growth 96h	HCV inhibitor
COCC(=O)NCc1ccc2c(c1)cc(C)n2C	1.1	-19.8%	-10.5	-5.2%	4.65µM*	-5.0%
Cc1ccc(/C(O)=C/c2nc3ccccc3oc2=O)cc1	31.7*	41.5%	67.5*	-20.5%	-15.8%	-16.2%
Cc1cc(C)cc(NC(=S)Nc2ccc(Cl)c(Cl)c2)c1	-2.2	54.8%	-11.8	13.1µM*	13.2%	-16.6%
COc1ccc(N=C2S/C(=C\c3cccs3)C(=O)N2CC(C)C)cc1	-4.1	-8.3%	-18.5	?	3.7µM*	-13.8%
O=C(/C=C\NCC(=O)c1ccccc1)c1ccc2ccccc2c1	11.7*	7.8%[11.6 µM]	51.9*	2.5%	37.0%	-13.0%
N/C(=N\c1nc2ccccc2o1)NC(=O)c1ccc(Cl)cc1	2.5	95.2%	31.3	12.3%	-5.5%	-6.9%
Cc1ccccc1C(=O)Nc1ccc(N2CCCC2)cc1	35.2*	3.8%	56.8*	28.5%	-23.8%	?
Cc1cccc(N=Nc2c(C)c(C#N)c(O)[nH]c2=O)c1	13.7*	8.9%	8.1	24.6%	52.2%	1.1%
CC(=O)c1cc2c(cc1NC(=O)CN(C)S(=O)(=O)c1cccs1)OCO2	nt	13.2%	nt	nt	nt	?
C#CCOCCOCCOCCNc1nc(N2CCN(C(=O)CCCCCCCCCCNC(=O)[C@H](CO)n3cc(CCCSC)nn3)CC2)nc(N2CCN(C(=O)CCCCCCCCCCNC(=O)[C@H](CCCCN)n3cc(C[C@@H](C)CC)nn3)CC2)n1	nt	nt	nt	1.31µM*	1.85µM*	?
COc1ccccc1NC(=S)N(CCCN1CCOCC1)Cc1cccs1	9.3	-10.5%	-3.6	?	34.0%	-4.7%
COc1ccc(S(=O)Cc2ccc(C(=O)NCc3cccc(OC)c3)o2)cc1 (stereo unspecified)	-2.4	-4.7%	-1.7	4.2%	-20.2%	-6.8%
CC1CCc2c(sc3ncn(CCO)c(=O)c23)C1 (stereo unspecified)	37.9*	-13.1%	63.7*	51.1%	?	1.2%
Cc1cc2nc(/C(C#N)=C/c3ccncc3)[nH]c2cc1C	10.7	112.9%	39.4	-15.8%	0.5%	?
O=C(N/N=C/c1ccc(Br)s1)c1cccc([N+](=O)[O-])c1	-3.2	-0.7%	6.3	2.94µM*	4.15µM*	-6.1%
COc1ccc(-c2cc(C)no2)cc1S(=O)(=O)N1CCOc2ccccc21	-6.7	13.8%	-2.9	?	4.8%	2.8%
C=CCOc1ccc(C2=NO[C@@H]3[C@@H]4C[C@@H]([C@H]5C(=O)N(C)C(=O)[C@@H]45)[C@H]23)cc1	0.4	3.8%	-1.1	-19.5%	-15.4%	?
O=C(COc1ccc(F)cc1)Nc1nnc(S(=O)(=O)N2CCCC2)s1	-2.9	1.0%	-3.2	-8.3%	-3.4%	12.5%
CC(NC(=O)C(NS(=O)(=O)c1cccs1)C(C)C)c1ccc(S(N)(=O)=O)cc1 (stereo unspecified)	nt	2.9%	nt	1.5%	-26.2%	-8.6%
CC(C)(CO)NC(=S)NCc1ccco1	-2.3	0.0%	4.3	?	35.1%	11.1%
